Bioassay records deposited in PubChem BioAssay by National Center for Advancing Translational Sciences (NCATS).
D1 ag: human D1 receptor agonism; P21728; activation, % at 2 µM; HEK293 T-REx D1 cells, calcium flux, agonist mode; AID 504660; 360,000 tested, 1% active; in the data active = activation above about 30%; note: 0% is about no effect
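Inducible HEK293 T-REx D1 cells, force-coupled to calcium signalling, were plated at 4000 cells/well with tetracycline and held overnight at 30 C. After no-wash calcium dye loading, compound-evoked calcium rise over 180 s flagged agonists.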
DRD3 antagonist: blocks the human D3 dopamine receptor. D3R cells, DiscoveRx beta-arrestin luminescence, antagonist mode; hits give low values. 360,000 tested, 2.5% active. P35462. max response, negative = inhibition, %; in the data active = max response below about -50%; note: % is set by controls: 0 for no effect and ±100 for the full control effect
Target sequence (P35462 whole entry, looked up): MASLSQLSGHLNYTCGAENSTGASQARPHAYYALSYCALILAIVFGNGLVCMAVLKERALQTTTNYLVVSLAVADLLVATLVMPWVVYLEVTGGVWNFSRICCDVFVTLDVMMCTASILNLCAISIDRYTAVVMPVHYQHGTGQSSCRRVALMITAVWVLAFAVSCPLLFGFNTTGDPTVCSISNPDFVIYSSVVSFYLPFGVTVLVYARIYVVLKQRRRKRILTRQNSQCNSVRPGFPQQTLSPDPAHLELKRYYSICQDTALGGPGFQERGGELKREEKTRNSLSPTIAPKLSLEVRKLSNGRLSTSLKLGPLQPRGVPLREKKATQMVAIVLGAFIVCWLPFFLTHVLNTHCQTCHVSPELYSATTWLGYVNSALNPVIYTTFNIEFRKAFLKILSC
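Cells plated overnight at 1500 cells/well, then exposed to library compounds with dopamine controls for 90 minutes at 37 degrees C. DiscoveRx reagent added for 30–60 minutes at room temperature; luminescence read, quantitative HTS format.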
D1 antagonist: human D1 dopamine receptor antagonism | activity change, negative = inhibition, % at 10 µM | P21728 | 360,000 tested, 3.2% active | AID 504652 | HEK293 TREx D1 cells, calcium flux, dopamine EC80; hits give low values; in the data active = activity change below about -30%; note: % is set by controls: 0 for no effect and ±100 for the full control effect
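Kinetic fluorescence of a calcium dye serves as the read-out. D1-expressing Hek293 Trex cells, induced overnight at 30 C, are exposed to compound for 180 s before an EC80 dopamine addition, then read 180 s further.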
DRD3 agonist: D3 dopamine receptor (human) agonism; P35462; D3R DiscoveRx beta-arrestin cells, luminescence, 90 min; max activation, %; 410,000 tested, 0.58% active; in the data active = max activation above about 30%; note: 0% is about no effect
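Agonist mode: compounds and dopamine controls were applied to plated cells for 90 min at 37 degrees C after an overnight attachment at 1500 cells/well. Luminescent read-out followed 30 - 60 minutes at room temperature with DiscoveRx detection reagent.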
D1 potentiator: enhances dopamine response at the human D1 receptor. P21728. potentiation, % at 10 µM. HEK293 TREx D1 cells, calcium flux, dopamine EC20 potentiation. 360,000 tested, 0.036% active. AID 504651; in the data active = potentiation above about 30%; note: 0% is about no effect
Active calls of the source: *; / = no result shown. Hits are enriched below; roughly 6.1% of the tested compounds scored in any of these assays.

SMILES	D1 ag	DRD3 antagonist	D1 antagonist	DRD3 agonist	D1 potentiator
Nc1[nH]n2c(=O)c3c(nc2c1N=Nc1ccc(Cl)cc1)CCCC3	2	33	-50*	-14	-14
CCC(=O)N1c2ccc(S(=O)(=O)NCc3cccc(OC)c3)cc2CC1C (stereo not given)	18	/	-76*	6	2
CCOC(=O)c1c(NC(=O)c2c(-c3ccccc3)noc2C)sc(C)c1-c1ccccc1	3	61	6	0	0
CCCN(CCC)C(=O)Cn1c(=O)n(-c2ccc(C)cc2)c(=O)c2ccc(C(=O)NCc3ccccc3Cl)cc21	3	/	-66*	-2	-1
COC(=O)CNC(=O)C1CCC(CNS(=O)(=O)c2cccc3nsnc23)CC1 (stereo not given)	2	6	-33*	-1	2
Cc1ccc(C2C(C(=O)O)c3ccccc3C(=O)N2C)c(C)c1 (stereo not given)	2	1	-40*	5	2
COc1cc(OC)c(NC(=O)c2oc3ccc4c(c3c2C)C(=O)CC(C)(C)O4)cc1Cl	1	/	4	1	-4
CC(C)c1ccc(Nc2nc(N3CCOCC3)nc(N3CCOCC3)n2)cc1	/	-74*	/	-10	/
CC1(C)C2CCC1(CS(=O)(=O)N1CCOCC1)C(=O)C2 (stereo not given)	3	15	-13	36*	-2
CN(C)S(=O)(=O)c1cccc(NC(=S)N/N=C/c2cccc(O)c2)c1	1	17	4	3	-8
CCNC(=O)C1(C)CCN1CCC(=O)c1ccc(Br)cc1 (stereo not given)	/	0	/	73*	/
CCN(CC)S(=O)(=O)c1ccc2c(c1)N(CC(=O)N1CCN(c3cccc(OC)c3)CC1)C(=O)CO2	0	/	-11	4	-4
CCNC(=O)C1(C)CCCN(Cc2cc(-c3ccccc3)n(C)n2)C1 (stereo not given)	/	28	/	-5	/
CSc1cccc(NC(=O)c2cc(S(=O)(=O)N3CCc4ccccc43)cn2C)c1	9	-13	-56*	-1	0
O=C(NNS(=O)(=O)c1ccccc1)Nc1ccc(F)cc1	1	8	-36*	1	-7
CC1CCN(CC(=O)Nc2sc3c(c2C#N)CCC3)CC1	1	3	14	-1	2
COc1ccc(CCNC(=O)c2c(C)oc3ncn(CC(C)C)c(=O)c23)c(OC)c1	0	/	-30*	2	-4
Cc1ccccc1NC(=O)CCc1c(C)nn(-c2ccc(N3CCOCC3)nn2)c1C	1	-1	-13	-6	-5
CCCCC(=O)Nc1ccccc1CC	3	-65*	-13	-15	4
CC(NCc1ccc(OCc2ccc(Cl)cc2)cc1)C(O)c1ccccc1 (stereo not given)	38*	0	-5	-4	-5
COC(=O)c1c(O)cc(C(C)(C)C)n(-c2ccc(F)cc2)c1=O	3	-8	5	-7	-9
CCN(CC)S(=O)(=O)c1ccc(S(=O)(=O)NCc2cccs2)cc1	8	-13	-11	-20	-4
CCOC(=O)c1cnc2ccc(Cl)cc2c1Nc1ccc(S(=O)(=O)Nc2ncccn2)cc1	0	-5	7	2	-5
O=[N+]([O-])c1cc(/C=N\O)ccc1Oc1ccc(F)cc1	1	-27	-53*	-6	-4
CCc1nnc(NS(=O)(=O)c2ccc(NCc3cc(Cl)ccc3O)cc2)s1	1	14	7	1	-4
SMILES	D1 ag	DRD3 antagonist	D1 antagonist	DRD3 agonist	D1 potentiator
Cc1cc(C)c(C(=O)N2CCCC(C(=O)c3cc(F)ccc3F)C2)o1 (stereo not given)	2	11	-1	3	-2
Cc1ccc(CN2CC[C@H]3C=CCc4cccc(c43)C2)cc1	9	-123*	/	-71	-5
Cc1cc(C)cc(-n2nnc(-c3nc(-c4ccc5c(c4)OCO5)no3)c2C)c1	1	/	-8	9	-2
CN(C1=C(NC(=O)c2ccc(Cl)cc2)C(=O)c2ccccc2C1=O)c1ccccc1	6	-52*	-5	-21	15
CC1CCN(CCNC(=O)CN(C)S(=O)(=O)c2cccc3nsnc23)CC1	2	-19	-31*	-8	-8
C=CCc1ccc(OCCCCN2CC(C)CC(C)C2)c(OC)c1 (stereo not given)	7	-105*	3	-23	-14
